DAX1 inh-1: inhibitors of human orphan nuclear receptor DAX1 (NR0B1); 0.99% of 340,000 active; AID 504766; inhibition, % at 6.75 µM; HEK293 Gal4-DAX1 luciferase reporter, luminescence;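 active = inhibition above the mean over all tested compounds plus 3 SD, cut at about 4.2% in these data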;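 note: 0% = DAX1-transfected cells with DMSO and 100% = empty-vector control cells with DMSO; inhibition shows as a rise in luminescence from relieved DAX1 repression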
Target sequence (P51843 207-470 limits assumed): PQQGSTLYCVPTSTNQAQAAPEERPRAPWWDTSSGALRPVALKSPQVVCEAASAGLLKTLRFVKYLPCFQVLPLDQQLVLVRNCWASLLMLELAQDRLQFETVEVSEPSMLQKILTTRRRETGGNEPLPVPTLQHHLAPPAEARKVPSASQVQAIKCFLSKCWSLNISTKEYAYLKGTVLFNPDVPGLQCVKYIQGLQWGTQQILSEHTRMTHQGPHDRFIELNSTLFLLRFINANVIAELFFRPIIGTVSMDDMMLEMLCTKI
ssDAF-12 act: S. stercoralis DAF-12 activation, primary screen; HEK293 ssDAF-12/GRIP1 lit1-tk-luc reporter, luminescence; % of 3 µM dafachronic acid response; activation, % at 6.8 µM; 1% of 370,000 active;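 active = activation above the mean over all tested compounds plus 3 SD, cut at about 0.9% in these data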;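 note: 0% = DMSO-only wells and 100% = 3 µM delta7-dafachronic acid wells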
DAX1 inh-2: blocks DAX1 repression of SF-1 activated StAR promoter; HEK293T StAR-luciferase reporter, SF-1/DAX-1 repression relief; 1.1% of 370,000 active; inhibition, % at 6.8 µM;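 active = inhibition above the mean over all tested compounds plus 3 SD, cut at about 3.6% in these data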;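 note: 0% = DAX-1 cells with DMSO and 100% = cells lacking DAX-1 with DMSO; higher inhibition means more luminescence from relief of DAX-1 repression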
hcDAF-12 act: H. contortus DAF-12 activation, primary screen. HEK293 hcDAF-12 lit1-tk-luc reporter, luminescence; 0% DMSO, 100% Δ7-dafachronic acid. activation, % at 6.8 µM. 1.4% of 370,000 active. AID 652067;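 active = activation above the mean of all tested compounds plus 3 SD, cut at about 5.5% in these data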;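 note: 100% = response to 3 µM Δ7-dafachronic acid high control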
hgDAF-12 ag: hgDAF-12 agonism, primary luciferase screen; HEK293 GAL4-hgDAF12 UAS-luciferase reporter, agonist luminescence; normalized to butyrate control; activation, % at 6.8 µM; 1.8% of 370,000 active; AID 687014;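 active = activation above a cutoff set at the mean of all screened compounds plus 3 SD, cut at about 10% in these data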;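 note: 0% = DMSO wells and 100% = sodium butyrate wells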
DAX1 conf: NR0B1 (human) inhibition, confirmation; shares compounds with DAX1 inh-2; HEK293T StAR-promoter luciferase reporter, SF-1/DAX-1 repression; inhibition, % at 6.8 µM; 87% of 2,400 active; AID 652134;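 active = inhibition above the average of every tested compound plus 3 SD, cut at about 3.8% in these data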;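 note: 0% = DAX-1 cells with DMSO and 100% = no DAX-1 control cells with DMSO; active compounds raise luminescence by relieving repression of the StAR reporter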
SF1 mutant ctr: counter-screen for DAX1 inhibitors: nonselective inhibitors with SF-1 AF2 mutant | shares compounds with DAX1 inh-2 | HEK293 StAR-luciferase, luminescence | inhibition, % at 6.8 µM | 78% of 2,400 active | AID 652136;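 active = inhibition above the mean of all tested compounds plus 3 SD, cut at about 3% in these data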;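 note: 0% = DAX-1 transfected cells with DMSO and 100% = cells without DAX-1 with DMSO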
The depositor's hits bear a star; / = not tested or not shown. Shown are actives, neighbours in structure and some others; about 4.1% of the full set was active somewhere.

SMILES	DAX1 inh-1	ssDAF-12 act	DAX1 inh-2	hcDAF-12 act	hgDAF-12 ag	DAX1 conf	SF1 mutant ctr
CCc1ccc(C2=NN(C(=O)OC)C(O)(C(F)(F)F)C2)cc1 (stereo unspecified)	-2.3	1.0*	6.6*	6.0*	9.2	11.8*	5.4*
CCOC(=O)C1=CC[C@@H](c2ccccc2)N(S(=O)(=O)c2ccc(C)cc2)[C@H]1/C=C/c1ccccc1	/	-1.4	-1.4	-0.8	1.7	/	/
c1cncc(Oc2ccc(NCCc3c[nH]c4ccccc34)cc2)c1	/	0.3	-1.3	1.4	2.6	/	/
COc1cc(NC(=O)C/C(C)=N/NC(=O)Cc2ccc(Cl)cc2)c(OC)cc1Cl	-0.2	-0.8	0.0	-2.0	-4.4	/	/
C/C(=N\NC(=O)c1ccc2c(c1)OCCO2)c1ccccc1	2.2	0.1	0.4	-0.5	8.2	/	/
Cc1ccc(C(=O)Nc2ccc(Cl)cc2C)c(Cl)c1	0.8	-0.4	6.7*	4.8	12.2*	7.2*	5.4*
Cc1ccc(NC(=O)CSc2ccc(S(=O)(=O)N3CCCC3)cn2)cc1F	0.5	-0.8	5.9*	-1.2	-2.3	-4.5	0.1
CCOc1ccc(NC(=O)CN(c2ccc(OC)cc2)S(C)(=O)=O)cc1	0.2	-1.0	1.6	2.1	5.3	/	/
CC(C)C[C@@H](CN1CCC[C@@H]1CN1C(=S)NC[C@@H]1Cc1ccccc1)N1C[C@H](Cc2ccc(O)cc2)N(CC2CCCCCC2)C1=S	/	-0.5	5.0*	-1.5	1.1	-1.3	0.5
Nc1cnn(C2OC(CO)C(O)C2O)c(=O)n1 (stereo unspecified)	-0.8	-1.6	4.6*	1.0	-4.2	6.8*	-0.2
O=[N+]([O-])c1ccc(S(=O)(=O)NN=Cc2ccc3c(c2)OCO3)cc1	1.0	-1.0	0.0	0.3	0.8	/	/
C[C@@H]1CN([C@@H](C)CO)C(=O)CCCn2nncc2CO[C@@H]1CN(C)C(=O)Nc1ccc(C(C)(C)C)cc1	1.0	-1.1	0.3	1.5	1.0	/	/
CC[C@@]1(C(=O)OC)N[C@H](CN(C)C(=O)Nc2ccc(C(F)(F)F)cc2)[C@@H]2C(=O)N(Cc3ccccc3)C(=O)[C@@H]21	-0.9	2.5*	5.3*	0.4	1.6	0.7	0.5
COC(=O)c1ccc(-c2cccc(CN3CCN(c4ncc(Cc5ccccc5)cn4)CC3)c2)cc1	/	-0.8	0.0	-3.2	4.0	/	/
CCC(C)c1ccc2oc(-c3ccc(NC(=O)c4ncn[nH]4)cc3)nc2c1 (stereo unspecified)	1.3	-1.3	-0.1	-1.2	-1.0	/	/
CCCC1=NN2C(=N)/C(=C\c3cc(C)n(Cc4ccccc4)c3C)C(=O)N=C2S1	0.1	-0.2	-0.2	-0.6	-2.2	/	/
CCOc1ccc(C(=O)COC(=O)c2nc3nccc(C)n3n2)cc1	-0.3	-1.4	4.9*	1.2	0.4	2.9	1.7
O=C1c2ccccc2C(c2nnnn2Cc2ccccc2)N1CCOc1ccccc1 (stereo unspecified)	/	0.3	7.2*	8.2*	18.9*	6.5*	4.1*
CCOc1ccc(CCN2C(=S)N([C@@H](CC(C)C)CN3CCCC3CN3C(=S)NC[C@@H]3CC(C)C)C[C@@H]2Cc2ccccc2)cc1 (stereo partly specified)	0.9	-0.7	4.8*	-0.6	-2.1	-2.4	-1.6
O=C(c1cc(COc2c(F)cccc2F)on1)N1CCCCCC1	0.1	-0.5	4.8*	1.1	6.5	4.6*	3.0*
COc1cc(/C=C2\SC(=S)N(CCCCC(=O)O)C2=O)ccc1OS(=O)(=O)c1ccc(C)cc1	1.1	-1.0	5.9*	-0.1	-3.6	6.2*	5.8*
CCc1ccc(NC(=O)N2CCCCCC2)cc1	3.6	-0.3	5.2*	3.8	4.0	9.8*	7.0*
COC(=O)C1CCN(C(=O)c2ccc3nc(-c4cccc(OC)c4)oc3c2)CC1	-0.7	0.3	4.8*	1.8	5.3	8.3*	5.0*
Cc1ccccc1NC(=O)c1ccc(-c2ccc(Cl)cc2Cl)o1	0.3	-1.2	0.4	0.1	0.3	/	/
O=C(O)CNS(=O)(=O)c1c(Cl)cccc1Cl	-0.2	-1.2	0.3	0.6	-1.8	/	/
O=C(Nc1nnc(C2CC2)s1)c1cncc(Br)c1	0.7	-0.8	4.8*	1.2	7.3	5.9*	3.9*
CCOc1cccc(C2C(C(=O)c3ccc(C)o3)=C(O)C(=O)N2c2nnc(C)s2)c1 (stereo unspecified)	-0.2	-0.8	6.5*	0.9	1.9	6.0*	3.8*
C#CCN1CC(N(C)CCCO)CS1(=O)=O (stereo unspecified)	/	-1.9	0.3	0.2	0.8	/	/
CCCCNC(=O)C[C@H]1C[C@@]2(C(=O)OC)C(=C[C@H](C3CCCC3)O[C@@H]2C)N(CCC2=CCCCC2)C1=O	/	-1.4	-1.2	3.0	-0.9	/	/
